p53 reactivator – re-activators of mutant p53 | H1299 p53-A138V BP100-luciferase reporter, luminescence, 24 h | Potency, µM (titrated, usually from 92.2 µM), actives largely listed as activators | 320,000 compounds, 0.063% hits; further: nearly all actives have a fitted effect of over 45% in size
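H1299 (p53-null), stable ts p53-A138V + BP100-Luc; 1000 cells/well, Opti-MEM/10% FBS; cpd 4 pt, 1:5; 24 h, 37 deg C, 5% CO2; detection reagent 10 min RT; luminescence.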
IL2 activator – IL-2 activation; IL-2 activation reporter assay, cell-based qHTS; stimulated with anti-CD3/CD4/CD28 beads; in transgenic mouse T cells; AID 652025; activation, % (series mostly up to about 46 µM); 360,000 compounds, 0.065% hits; in the data active means activation above about 50%; inconclusive means mostly about 30% to 49%
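First, unstimulated transgenic mouse T cells were exposed to compound for 60 min. Next, anti-CD3/anti-CD4-coated beads with anti-CD28 were added. Finally, after 18 h at 37 degrees C, EGFP and DsRed were imaged.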
uPA generation – cell surface uPA generation inhibition; cell surface uPA generation assay, qHTS; Potency, µM (top dose mostly 38.3 µM), hits mostly inhibitors; 330,000 compounds, 0.31% hits; AID 540303; active means well fitted inhibition curve with a large enough effect; inconclusive means small, poorly fitted or top-dose-only effect; inactive means no such curve, though single readings can be large or run the other way; tested in mouse RAW 264.7 cells; further: nearly all actives have a fitted effect of over 55% in size
TCR act – activators of T cell receptors. 330,000 tested, under 10 active. Potency, µM (top dose mostly 9.22 µM), hits mostly activators. primary human leukocytes, anti-CD3, IL-2 HTRF, 48 h. AID 504894
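Primary human leukocytes receive a-CD3 beads and test compound and are incubated 48 hr. Secreted IL-2 is then assayed by HTRF, measuring 665nm acceptor emission after 320nm excitation of the europium donor.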
BRCA1 expr up – BRCA1 expression activation. MCF7-BRCA1-FFLuc reporter, luminescence, 48 h; response scale: scaled: vehicle 0%, 10 µM genistein 100%. Potency, µM (highest dose often 46.1 µM), usual class: activators. 380,000 compounds, 1.1% hits. AID 624202; further: nearly all actives have a fitted effect of over 80% in size
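48 h compound treatment of MCF7-BRCA1-FFLuc cells (phenol-red free MEM, 37 °C), then 15 min with luciferase substrate and luminescence imaging.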
Numbers stand for hits; n = inactive; u = inconclusive; x = not tested or not shown. In the library only some 1.4% were active in any assay of this set; here they are far more common. Unless noted, the call rests on the fitted dose curve; in most records, active means well fitted curve in the direction sought with a large enough effect; inconclusive means small, poorly fitted or top-dose-only effect, or another doubt; inactive means no such curve, though single readings can be large; an effect the other way counts as inactive or inconclusive.

SMILES	p53 reactivator	IL2 activator	uPA generation	TCR act	BRCA1 expr up
Cc1cc(C)nc(SCC(=O)N2CCc3ccccc32)n1	x	n	n	n	5.6µM
COc1ccc2c(c1)CC/C(=C\Nc1ccc3c(c1)OCO3)C2=O	n	n	u	n	3.2µM
CCCC(=O)Nc1cc(C)c(NC(=O)c2ccco2)cn1	u	n	n	x	n
O=C(Nc1ccccn1)c1ccc([N+](=O)[O-])o1	u	n	7.1µM	n	n
O=C(Nc1ccccc1O)c1ccc(NS(=O)(=O)c2cccc3cccnc23)cc1	u	n	7.08µM	n	n
Cc1csc2nc(COc3ccccc3NC(=O)c3ccco3)cc(=O)n12	x	x	x	x	n
C/C(=N\NC(=O)c1cccs1)C(C)(C)C	u	n	n	n	n
O=C(OC(c1ccccc1)c1nccc2ccccc12)c1ccccc1 (centres undefined)	x	n	n	n	n
Cc1occc1C(=O)NCCCCNC(=O)c1ccoc1C	n	n	n	n	n
O=C(CC1Sc2ccccc2NC1=O)Nc1cccc(C(F)(F)F)c1 (centres undefined)	x	x	x	x	n
CCn1c(O)c(/C=N/N=C/c2ccc(OC)cc2)c2cc(C3=NNC(=O)CC3)ccc21	n	214.9	n	n	n
CCCCOc1ccc(C(=O)Nc2cc(C)c(OCC(=O)N3CCOCC3)c(C)c2)cc1	n	n	n	n	n
O=[N+]([O-])c1ccccc1OCCCn1cnc2ccccc21	n	n	n	x	2µM
COc1ccc(C(=O)COC(=O)c2cccc(-n3cnnn3)c2)c(OC)c1	n	n	n	n	2.51µM
Cc1ccc(NC(=O)Cn2c(=O)n(CCC(=O)N3CCc4ccccc4C3)c(=O)c3ccccc32)c(C)c1	x	x	x	x	n
COc1ccc(NC(=O)CN(C)S(=O)(=O)c2ccccc2)cc1	u	n	x	n	n
Cc1cc(C)c(NC(=O)c2sc3nc(C)cc(C)c3c2N)c(C)c1	x	x	x	x	n
Cc1cc(NC(=O)C2CCN(S(=O)(=O)c3cccc4nsnc34)CC2)ccc1Br	x	x	x	x	n
O=C(/C=C/c1ccc2c(c1)OCCCO2)c1ccccc1O	u	n	n	n	n
O=[N+]([O-])c1cc(-c2nc(-c3ccccc3)no2)ccc1NCc1cccnc1	x	x	x	x	n
Cc1cccc2cc(-c3nc4ccc(C(=O)O)cc4[nH]3)c(=O)oc12	n	n	n	n	n
O=C(CSc1nc(=O)n2cc(Cl)ccc2n1)Nc1ccc2c(c1)OCCO2	n	n	n	n	n
CCOC(=O)c1oc2nc3c(cc2c1N)COC(C)(C)C3	n	n	n	x	7.94µM
Clc1ccc(CSc2ccc(-c3ccco3)nn2)cc1	n	n	n	n	12.6µM
CCn1ccc2cc(S(=O)(=O)N3CCCN(C(=O)Nc4ccc(C)c(F)c4)CC3)ccc21	x	x	x	x	n
SMILES	p53 reactivator	IL2 activator	uPA generation	TCR act	BRCA1 expr up
COc1ccc(-c2cc(C(=O)Nc3cccc(O)c3)no2)cc1	n	n	5µM	n	n
O=C(/C=C/c1ccc2ccccc2c1)c1ccoc1	n	n	n	n	12.6µM
COc1cc(C#Cc2ccc3cc(CCO)oc(=O)c3c2)cc(OC)c1	n	n	n	n	7.1µM
CC1CCc2c(C(=O)NCC3CCCO3)csc2C1 (centres undefined)	n	n	n	n	11.2µM
Cc1oc2ncn(CC(C)C)c(=O)c2c1C(=O)NCCCN1CCC(C)CC1	x	x	x	x	n
CCOC(=O)c1ccc(NC(=O)c2ccco2)cc1	n	n	u	n	7.08µM
Cc1ccccc1NC(=O)CN1C(=O)S/C(=C\c2ccc(-c3cc(C(=O)O)ccc3C)o2)C1=O	n	77	n	n	n
CC1=C(C(=O)Nc2ccc(Cl)cc2)C(C(C)C)n2nc(SCc3ccc(Cl)cc3)nc2N1 (centres undefined)	x	x	x	x	n
COc1cc(CCC(C)=O)ccc1OC(=O)c1c(F)cccc1Cl	n	n	n	n	8.91µM
CCCCOc1ccc(CSc2n[nH]c(C)n2)cc1	u	n	x	n	n
COc1ccc(NC(=O)c2cc3ccccc3o/c2=N\NS(=O)(=O)c2ccc(C)cc2)cc1	u	n	n	n	5.01µM
COc1ccc(OC)c(NC(=O)CSc2ccnc(=O)[nH]2)c1	x	x	x	x	n
Clc1ccccc1OCc1nc(-c2ccccn2)no1	u	n	n	n	u
COc1cc(NC(=O)CC(c2ccc(C)cc2)N2Cc3ccccc3C2=O)cc(OC)c1 (centres undefined)	x	x	x	x	n
COc1ccc(-n2ncc3c(N(C)C4CCCCC4)ncnc32)cc1	x	n	u	n	n
O=C(CSc1ccccc1)NC1CCCCCCC1	n	n	n	n	10µM
O=C(NC(=S)Nc1ccc2c(c1)OCO2)c1ccccc1	n	n	n	n	u
O=C(CNC(=S)NC(=O)C1CCCCC1)c1ccccc1	u	n	n	n	6.3µM
CSCC[C@H](NC(=O)[C@@H]1Cc2ccccc2CN1)C(=O)Nc1ccc2c(c1)OCCO2	u	n	n	n	11µM
CCOC(=O)c1cccc(NC(=O)c2cc3c(=O)n(C)c4ccccc4c3n2C)c1	x	x	x	x	n
CS(=O)(=O)c1ccc2nc(NC(=O)c3ccco3)sc2c1	u	n	10µM	n	n
COc1cc(/C=C/c2ccc3ccccc3n2)cc(OC)c1OC	x	x	x	x	n
CC1CCN(C(=O)COC(=O)c2c[nH]c3ccccc23)CC1	n	n	n	n	7.08µM
CCOC(=O)C(C)Oc1cccc2c(=O)n(CC(=O)NCc3ccccc3)ccc12 (centres undefined)	n	n	n	n	n
COc1cccc(CN2C(=O)c3ccccc3Sc3ccc(C(=O)OCc4ccco4)cc32)c1	x	x	x	x	n
SMILES	p53 reactivator	IL2 activator	uPA generation	TCR act	BRCA1 expr up
Nc1ccc(-c2nc3cc(N)ccc3o2)cc1	n	n	u	n	n
Cc1cc(C(=O)CSc2ccc(Cl)cc2)cc(C)c1OC(=S)N(C)C	u	n	n	n	5.01µM
COc1ccc(CCNC(=O)c2ccc(Cn3c(=O)c4ccccc4n(CC(=O)C(C)(C)C)c3=O)cc2)cc1OC	x	x	x	x	n
COc1cc2c(NC3CCN(C)CC3)nc(N3CCCN(C)CC3)nc2cc1OCCCN1CCCCC1	x	x	x	x	n
Cc1cc2nc(-c3ccc(OCc4ccc(F)cc4)cc3)cc(C(F)(F)F)n2n1	x	x	x	x	n
Cc1ccc(S(=O)(=O)N2CCCCC2CCNC(=O)C(=O)NCc2ccncc2)cc1 (centres undefined)	n	n	n	n	n
N/C(=N\OC(=O)c1ccc(Br)cc1)c1ccncc1	n	n	n	n	3.98µM
COc1cccc(CNC(=O)c2ccc(NC(=O)N3CCCCc4ccccc43)cc2)c1	x	x	x	x	n
CCOC(=O)c1ccc(NC(=S)Nc2ccc(C)cc2)cc1	n	n	n	n	12.6µM
COC(=O)c1ccc(OCC(=O)c2cccc(OC)c2)cc1	u	n	n	n	2µM
Cc1ccc(NC2=Nc3ccccc3CC2)cc1	n	n	n	n	n
COc1ccc(C(=O)COC(=O)c2cc(=O)[nH]c3ccccc23)c(OC)c1	u	n	n	n	12.6µM
O=C(CN1CCN(Cc2ccccc2Cl)C1=O)NC1CCCCCC1	n	n	n	n	11.2µM
CCCCCCC[C@@H](C/C=C/CCC(=O)N(C)C/C(=C/Cl)C/C(=C\C(=O)N1CC(OC)=CC1=O)OC)OC	31.6µM	n	n	n	n

Compound activity as filed in PubChem.
